Screening data as filed in PubChem BioAssay.
HSP90 refold inh – inhibitors of HSP90 luciferase refolding in rabbit reticulocyte lysate; inhibition, % at 5.6 µM; 290,000 compounds, 0.91% hits; luciferase refolding luminescence, 3 h;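 active means inhibition above the screen-wide mean plus 3 SD, computed separately per campaign, cut at about 16% in these data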;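 further: 0% = DMSO wells and 100% = 60 µM geldanamycin wells; inhibitors lower the luminescence because luciferase stays unfolded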
ARNT TACC3 PPI – disrupts binding between human ARNT and TACC3. Q9Y6A5. AlphaScreen His-ARNT PAS-B/GST-TACC3 binding, luminescence; TACC3 fragment carries E629A point mutation. inhibition, % at 9.99 µM. 390,000 compounds, 0.66% hits. AID 623870;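 active means mean inhibition of replicates at least 50% and at least half of replicates each reaching 50%; inconclusive means half or more replicates reach 50% but mean below 50%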;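 further: 0% = complete ARNT plus TACC3 wells and 100% = ARNT alone without TACC3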
HIF act – HIF pathway transcriptional activation; U2OS HRE-luciferase reporter, luminescence; normalized: DMSO 0%, desferrioxamine 100%; activation, % at 7.5 µM (by protocol); 300,000 compounds, 0.32% hits; AID 1910;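 active means mean activation of at least 10% of the iron chelator positive control signal, with at least half of replicates also reaching 10%; inconclusive means mean and replicate majority disagree about reaching 10%; inactive means mean and most replicates under 10%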
HSF1 inh – HSF1 inhibition; NIH3T3-HGL HSE-luciferase, MG132-induced, luminescence 8 h; stronger effect = lower value; 300,000 compounds, 0.77% hits; activity change, negative = inhibition, % at 7.5 µM (by protocol); AID 2098;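 active means more than half of replicate wells show activity change below -50%, luminescence cut by over half; inconclusive means some wells, but at most half, below -50%; inactive means no replicate well below -50%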;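 further: luciferase reports HSF-1 transcriptional activity via heat shock element; 0% = median of DMSO wells and -100% = zero luminescence signal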
HSF-1 act – increases HSF-1 driven luciferase reporter signal | NIH3T3-HGL HSF-1 luciferase reporter, MG132, 8 h; 100% = twice DMSO control signal | 300,000 compounds, 1.7% hits | AID 504408 | activation, % at 9 µM;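 active means mean replicate activation of at least 50% with a set share of replicates each reaching 50%; inconclusive means only one of those two conditions met; inactive means mean below 50% and too few replicates reaching it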;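 further: 0% = median of the neutral control wells and 100% = twice that signal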
HSP90 confirm – HSP90 inhibition, confirmation assay. rabbit reticulocyte lysate, luciferase refolding luminescence, 3 h. 2,300 compounds, 64% hits. inhibition, % at 5.9 µM. shares compounds with HSP90 refold inh; in the data active means inhibition above about 18%;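 further: 0% = vehicle wells and 100% = reference inhibitor wells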
luciferase ctr – blocks native firefly luciferase in HSP90 counter-screen; shares compounds with HSP90 refold inh; purified native firefly luciferase, luminescence; inhibition, % at 5.9 µM; 2,300 compounds, 48% hits;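 active means inhibition above the mean inhibition of all tested sample wells plus 3 SD, cut at about 10% in these data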;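 further: 0% = DMSO with luciferase and 100% = wells lacking luciferase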
Target sequence (P08659 whole entry, looked up): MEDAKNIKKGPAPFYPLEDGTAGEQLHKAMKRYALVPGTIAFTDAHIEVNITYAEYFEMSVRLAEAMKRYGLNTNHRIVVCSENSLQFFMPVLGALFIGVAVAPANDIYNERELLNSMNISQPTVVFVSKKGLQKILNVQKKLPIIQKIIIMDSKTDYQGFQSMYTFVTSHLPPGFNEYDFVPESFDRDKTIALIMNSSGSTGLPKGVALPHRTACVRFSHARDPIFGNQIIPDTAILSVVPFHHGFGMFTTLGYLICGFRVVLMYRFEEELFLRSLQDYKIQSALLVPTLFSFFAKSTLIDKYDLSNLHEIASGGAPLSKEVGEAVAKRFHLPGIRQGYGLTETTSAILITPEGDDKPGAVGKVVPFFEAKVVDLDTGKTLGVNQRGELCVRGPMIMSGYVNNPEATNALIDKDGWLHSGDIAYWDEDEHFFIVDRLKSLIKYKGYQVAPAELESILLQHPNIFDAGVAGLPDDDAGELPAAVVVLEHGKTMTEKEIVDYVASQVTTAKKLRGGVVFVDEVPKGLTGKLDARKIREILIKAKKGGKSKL
The depositor's hits bear a star; ? = inconclusive; · = no result given. An excerpt weighted towards active compounds, which were near 3.1% of everything screened.

SMILES	HSP90 refold inh	ARNT TACC3 PPI	HIF act	HSF1 inh	HSF-1 act	HSP90 confirm	luciferase ctr
COc1ccc(C(=O)Oc2ccc(/C=N/Nc3ccc(Cl)c(C(=O)O)c3)cc2OC)cc1	46*	·	1	3	11	66*	-2
COc1ccc(C)cc1S(=O)(=O)N1CCC(C(=O)NCCc2ccccc2)CC1	3	-14	2	-4	8	·	·
Cc1ccccc1S(=O)(=O)NCC[C@@H]1CC[C@H](NS(=O)(=O)c2ccccc2C)[C@H](CO)O1	·	-1	·	·	·	·	·
CC1=NN(c2ccc(C(=O)O)cc2)C(=O)/C1=C\c1ccc(OC(=O)c2cccs2)cc1	26*	28	1	-4	5	5	17*
Cc1oc(-c2ccc(-c3ccccc3)cc2)nc1CN1CCN(CC(=O)N(C)C)CC1	67*	0	0	2	-18	79*	18*
Cc1nnc(NC(=O)c2nc(S(=O)(=O)Cc3ccccc3)ncc2Cl)s1	5	-1	-3	-35	-39	·	·
Cc1ccc(S(=O)(=O)NNC(=O)C(O)(c2ccccc2)c2ccccc2)cc1	5	-8	-1	0	-2	·	·
Cc1cc(C(=O)Nc2cccc(C(=O)O)c2)oc1C	86*	1	-3	-53*	-59	92*	79*
CCCC(=O)Nc1ccc2c(c1)OC[C@H](C)N(CCC(F)(F)F)C[C@@H](C)[C@@H](OC)CN(C)C2=O	·	-4	·	·	·	·	·
COC(=O)C[C@H]1C[C@@H]2c3cc(NC(=O)Nc4ccc(OC)cc4)ccc3O[C@@H]2[C@@H](CO)O1	·	5	·	·	·	·	·
C[C@@H]1CN([C@@H](C)CO)C(=O)c2cc(C#CCN(C)C)cnc2O[C@H]1CN(C)C(=O)c1cccc(F)c1	·	-4	·	·	·	·	·
O=C1N=C(N2CCCCC2)SC1=C1CCCC1	-5	4	2	0	16	·	·
CO[C@@H]1CN(C)C(=O)c2cc(NC(=O)NC3CCCCC3)ccc2OC[C@@H](C)NC[C@@H]1C	·	-11	·	·	·	·	·
Cc1ccc(NC(=O)c2cnn(-c3ccccc3)c2C)cc1C	44*	-8	-5	-8	-9	64*	59*
COc1ccc(C(c2c(C)[nH]n(-c3ccccc3)c2=O)c2c(C)[nH]n(-c3ccccc3)c2=O)cc1OC	22*	9	0	26	70*	-1	-9
O=C(NCCc1cccc(Cl)c1)c1ccc(OC2CCN(Cc3ccccn3)CC2)cc1	22*	2	-1	1	4	19*	-6
COc1cc(/C=N/Nc2ccc(Cl)c(C(=O)O)c2)ccc1OC(=O)c1cccs1	21*	6	·	·	·	61*	-24
O=S(=O)(N[C@@H]1CC[C@@H](CCn2cc(C3(O)CCCC3)nn2)O[C@@H]1CO)c1ccc(F)cc1	·	0	·	·	·	·	·
COC(=O)C1=C2CC[C@H](CO)NC(=O)N[C@H](Cc3ccccc3)C(=O)NCc3cn(nn3)C[C@H](Cc3ccccc3)NC(=O)c3oc(c(C(=O)OC)c3C(=O)OC)CC[C@H](CO)NC(=O)N[C@H](Cc3ccccc3)C(=O)NCc3cn(nn3)C[C@H](Cc3ccccc3)NC(=O)C(=C1C(=O)OC)O2	·	-1	·	·	·	·	·
CC(C)COc1ccc(C(=O)OCCN2CCOCC2)cc1	-2	-6	1	-2	8	·	·
CC1CCN(C2=NC(=O)/C(=C/c3ccccc3F)S2)CC1	23*	-13	-1	-68*	-74	35*	14*
O=C(Nc1ccccc1C(=O)N1CCCC1)c1ccccc1	27*	-8	0	-12	-14	-3	-5
C[C@@H]1CCCCO[C@@H](CN(C)C(=O)C2CCCCC2)[C@H](C)CN([C@@H](C)CO)C(=O)c2cc(NS(=O)(=O)c3cn(C)cn3)ccc2O1	·	-16	·	·	·	·	·
Cc1cc2nc(-c3cccnc3SCC(=O)NCc3ccco3)[nH]c2cc1C	18*	7	1	5	25	23*	7
S=C(Nc1ccc(Cl)c(Cl)c1)N1CCCC1	2	-1	1	10	0	·	·
SMILES	HSP90 refold inh	ARNT TACC3 PPI	HIF act	HSF1 inh	HSF-1 act	HSP90 confirm	luciferase ctr
COc1ccccc1S(=O)(=O)N[C@@H]1CC[C@H](CCNC(=O)C2CC2)O[C@H]1CO	·	1	·	·	·	·	·
O=C(NN=Cc1c(O)ccc2ccccc12)c1ccc2c(c1)OCO2	·	-1	·	·	·	·	·
CS(=O)(=O)N1CCC(Oc2cccc(C(=O)NCCCC3CCCC3)c2)CC1	29*	1	1	3	12	-7	-11
O=S(=O)(c1ccccc1)N1CCCCN2[C@@H](CO)[C@@H](c3ccc(-c4ccccc4F)cc3)[C@@H]2C1	·	14	·	·	·	·	·
Cc1c(-c2nc(-c3ccc(C(C)(C)C)cc3)no2)n(C)oc1=O	70*	-3	-3	-74*	-78	91*	-24
COc1ccc(N2CCC(CNS(=O)(=O)c3cccc(C(F)(F)F)c3)C2)cc1 (stereo not drawn)	59*	9	0	6	3	2	-1
CCC(NC(=O)CCc1c(C)c2cc3c(-c4ccccc4)coc3cc2oc1=O)C(=O)O (stereo not drawn)	-3	27	-4	0	9	·	·
COc1ccc(OC)c(Nc2nc(-c3sc(N)nc3C)cs2)c1	26*	5	-1	-9	-1	2	-7
CO[C@@H]1CN(C)C(=O)c2cc(NC(=O)Nc3c(C)noc3C)ccc2OC[C@H](C)N(C)C[C@@H]1C	·	8	·	·	·	·	·
CO[C@H](CN(C)S(=O)(=O)c1ccc(Cl)cc1)[C@H](C)CN([C@@H](C)CO)S(=O)(=O)c1cccc(Cl)c1	·	-1	·	·	·	·	·
CCOc1cccc(C(=O)Nc2ccc3ccccc3c2)c1	19*	3	-2	4	16	47*	37*
COc1ccc(C(=O)Nc2nnc(SCC(=O)NCc3ccco3)s2)c(OC)c1	43*	1	-2	-4	13	62*	60*
C/C(=N\Nc1ccc(Cl)c(C(=O)O)c1)c1cccc([N+](=O)[O-])c1	18*	-1	1	1	6	2	-14
O=C(COc1ccc(CO)cc1Cl)Nc1ccc(F)cc1	37*	-6	-4	34	55*	39*	36*
CCC(=O)N(C1=C(NC)C(=O)c2ccccc2C1=O)C(C)C	0	16	0	3	-2	·	·
O=[N+]([O-])c1ccc(S(=O)(=O)Nc2ccc3c(c2)OCCO3)cc1	27*	6	1	-14	-29	5	-3
O=C(NC1CCCCC1)c1noc2c1CCCCC2	19*	18	0	-25	-21	31*	14*
C[C@@H]1CN([C@@H](C)CO)C(=O)c2cc(NC(=O)Nc3ccc(F)cc3)ccc2O[C@@H]1CN(C)Cc1ccncc1	·	-1	·	·	·	·	·
Cc1ccc(C(=O)NCCn2cc(SCC(=O)Nc3cc(C)on3)c3ccccc32)cc1	29*	-10	0	-39	-44	31*	7
Cn1c(SCC(=O)N/N=C/c2cc([N+](=O)[O-])ccc2O)nnc1-c1ccccc1	5	4	-1	-2	-22	·	·
CN1C(=O)c2cc(NC(=O)c3ccc(Cl)cc3)ccc2OC[C@@H]2O[C@H](CC(=O)O)CC[C@@H]21	·	-10	·	·	·	·	·
O=C(NCc1ccco1)c1cccn2c(=O)c3cc4ccccc4cc3nc12	14	·	·	·	·	·	·
